In ChEMBL document CHEMBL3988442, “University of Dundee, Small-Polar-MMV Screening Library” (2021):
Among all 48,000 compounds or so, about 13,000 (27%) showed an effect of 50% or more. The list shows a part of the results.

What follows are compounds tested on Wolbachia pipientis (assay: Anti-Wolbachia Cell-Based Screen). Conditions: 5 µM.
Type: functional
Design: scale not given: in the data most compounds retested in dose-response had high values

Structure (SMILES) | Percent Effect
Cc1nc(SCC(=O)Nc2ccc(C(N)=O)cc2)c(C#N)c(C)c1C | 108.9%
CCCNc1ncc(CN2CCC3(CC2)CNC(=O)C3)cn1 | -5.134%
CN(C)C(=O)c1cccc(CCNc2ccccc2S(C)(=O)=O)c1 | -12.66%
O=C1CCc2cc(S(=O)(=O)NC(=O)c3ccc4c(c3)OCO4)ccc2N1 | -58.45%
COCC(=O)NCc1cc(=O)n2c(n1)CN(Cc1ccncc1)CCC2 | 99.24%
CCc1nc(C)sc1CNC1CCN(Cc2ccccc2)C1 (centres undefined) | -80.76%
Cc1nc(CCCN2CCOCC2)n(Cc2ccc(F)cc2)n1 | -6.384%
Cc1c(C(=O)O)oc2ccc(I)cc12 | 125.9%
COc1cc(CN)c(OC)c2c1OCO2.Cl | -2.392%
CC(=O)N(C)c1nc(Cn2nnnc2C(C)C)cs1 | 102.4%
Cc1nc(CN2C(=O)CC[C@@H]3[C@H]2CCN3C(=O)c2ccccn2)cs1.O=C(O)C(F)(F)F | -0.4991%
Cc1nccn1-c1ccc(C(C)NCc2cc[nH]n2)cc1 (centres undefined) | -2.741%
O=C(CCc1cccc(F)c1F)N1CCCC(n2cncn2)C1 (centres undefined) | 102.1%
CC(=O)N(Cc1noc(C)n1)C1CCN(Cc2cc(C)on2)C1 (centres undefined) | 0.668%
COc1nc2c(cc1C(=O)NCCCc1nnc(N)s1)CCC2 | 10.88%
c1ccc2c(Cc3nnc([C@H]4CCN(CC5CC5)C4)o3)c[nH]c2c1 | -3.432%
CCCOc1ccccc1CCCNc1ncnc2oc(C)nc12 | -6.613%
CCc1oc(C(=O)N2CCC(N(CC)C(C)=O)C2)cc1CN(CC)CC (centres undefined) | 93.17%
O=C(c1cc2c(s1)CCC2)N1CCN(c2cnccn2)CC1 | 87.73%
Cc1ccccc1-c1csc2c(=O)[nH]c(N3CCCC(C(=O)O)C3)nc12 (centres undefined) | 12.14%
CCn1cnnc1Cn1cccc(C(F)(F)F)c1=O | -0.03218%
CCc1cnc(N2CC3(CCN(S(=O)(=O)C4CC4)C3)C2)nc1 | -6.098%
CN(Cc1ccccc1CN1CCCC1)C(=O)c1c[nH]c(=O)[nH]1 | 14.99%
Clc1cnccc1NCc1cccc(COC2CCOCC2)c1 | -32.94%
O=C(NCCn1cc(Cl)cn1)C1CCN(C(=O)C2CC2)CC1 | 13.04%

Structure (SMILES) | Percent Effect
CCn1cc(CN2CCCN(C(=O)CCc3ccncc3)CC2)cn1 | -3.575%
Cc1ccc(CN2C[C@H]3CC[C@@H]2CN(Cc2[nH]cnc2C)C3)o1 | 6.692%
CC(=O)N1CCCN(C(=O)Nc2ccccc2N2CCOC2=O)CC1 | -24.88%
CN(C)S(=O)(=O)N1CC[C@]2(O)CCN(c3nccs3)C[C@@H]2C1 | -7.348%
Cc1nc(CNC(=O)C(C)Oc2ccccc2F)no1 (centres undefined) | 94.07%
Cc1csc(C(C)(C)NCC(=O)N2CCCC(C(F)(F)F)C2)n1 (centres undefined) | -11.49%
CN(Cc1ccc(C#N)cc1)Cc1noc(C(C)(C)C)n1 | 1.419%
CC(C)COC(C)C(=O)NCc1ccc(N(C)C)cc1 (centres undefined) | -1.344%
O=S(=O)(c1cccc(F)c1)N1C[C@@H]2COC[C@]2(COCC2CC2)C1 | -1.949%
CCN1CC(c2ccccc2)CC2(CCN(Cc3ncc[nH]3)CC2)C1 (centres undefined) | -4.226%
COc1ccc(CC(=O)N2CC[C@H](CO)[C@H](O)C2)c(OC)c1 | 2.348%
CC(C)CCN(C(=O)Nc1cccc(C(=O)N(C)C)c1)C1CC1 | -4.492%
Cc1nonc1CN(C)Cc1cnn(-c2ccc(F)cc2)c1 | 116.4%
CC(C)CCC(=O)NCc1ccc(N2CCCCC2)cc1 | 9.507%
c1nc2c(c(NC3COC4(CCCC4)C3)n1)CCNCC2 (centres undefined) | 100.1%
O=C(c1ccccc1F)N1CCN(c2ccc(-n3cccn3)nn2)CC1 | 5.073%
CC1=N[C@@]2(CC[C@@H]3CN(Cc4cccc(Cl)c4)C[C@@H]32)C(=O)N1CC1CC1.O=C(O)C(F)(F)F | 106.8%
COCCn1ccc(NCc2sccc2C)n1 | -10.57%
COc1cccc(CN2CCN(C(=O)CN3CCOCC3)CC2)n1 | -0.8074%
Cc1[nH]ncc1CCCNC(=O)N1CCC(CC(N)=O)CC1 | -1.64%
Cc1nn(C(C)C)c(C)c1NC(=O)c1ccc(F)cc1 | -6.824%
Cc1cc2ccncc2n1CC1(O)CCN(C(=O)c2cccnc2)CC1 | 107.2%
COc1ccc(CN(C(=O)C(C)SC)c2cnn(C)c2)c(OC)c1 (centres undefined) | -2.56%
COc1ccccc1CCN[C@@H]1c2ccccc2C2(CCNCC2)[C@H]1O | -1.43%
COC(=O)c1cc(NCC(=O)NC(N)=O)cc(C(F)(F)F)c1 | 4.503%

Structure (SMILES) | Percent Effect
CN1CCOC(c2cncc(CCC(=O)N(C)C)n2)C1 (centres undefined) | 119.8%
COc1ccccc1C(=O)Nc1cc(CC(C)C)nn1C | 100.2%
CN1[C@H](Cn2cncn2)C[C@@H]2CN(Cc3cccc(C#N)c3)CC[C@@H]21.O=C(O)C(F)(F)F.O=C(O)C(F)(F)F | 3.665%
COCCN1C[C@H]2CN(C(=O)C3CC3)CCN2C1=O | 0.212%
Cc1ccc(F)c(S(=O)(=O)NCc2cccc(N3CCOC3=O)c2)c1 | -1.653%
CCOCC1CN(c2ccc(C)nn2)Cc2nn(CC)cc21.O=C(O)C(F)(F)F.O=C(O)C(F)(F)F (centres undefined) | 10.42%
COc1ccccc1C(=O)NC(CC(=O)O)c1cccs1 (centres undefined) | 13.12%
COCc1ccccc1CNc1nnc(C)c(C)c1C#N | -9.449%
Cn1ncc2c(N3CCCC(C)(O)C3)nc(C(C)(C)C)nc21 (centres undefined) | -0.5703%
CS(=O)(=O)N1CCC(O)(Cn2c(C3CC3)nc3ccccc3c2=O)CC1 | -5.897%
Cn1ccnc1CN1C[C@@H](CN2CCCCCC2)[C@@H](CO)C1 | -5.321%
Cc1nn(C)c2nc(N3CCCCC3c3nccs3)sc12 (centres undefined) | 111.2%
Cc1noc(C)c1NC(=O)N1CCC(NC(=O)OC(C)(C)C)CC1 | -9.132%
CN1N=C(c2nc(Cc3cccc(Br)c3)no2)CCC1=O | -6.645%
O=C(c1ccc(-n2ccnc2)cc1)N1CCCC1 | 15.67%
COC(=O)c1ccc(C2CC(=O)Oc3cc(C)[nH]c(=O)c32)cc1 (centres undefined) | -3.935%
Cc1ccc(CC(=O)NC(C)C(=O)N2CCS(=O)(=O)CC2)cc1 (centres undefined) | -13.94%
O=C(CCc1ccc(OC(F)(F)F)cc1)N1CCCS1(=O)=O | 14.48%
O=C(NCCNC(=O)C1CC1)c1cnc(-c2ccccc2)nc1 | 15.61%
Cc1noc(C(C)C)c1C(=O)NCC(c1ccsc1)N(C)C (centres undefined) | -2.505%
CCCn1ccc2cc(NC(=O)CC3CCCO3)ccc21 (centres undefined) | 3.072%
CCOCCNC(=O)c1cc(COc2cncc(Cl)c2)on1 | -4.955%
O=C(O)C(F)(F)F.O=C1CC(c2ccccc2)C2(CCN(C(=O)c3ccncc3F)CC2)N1 (centres undefined) | 7.558%
CC(CC(=O)NS(C)(=O)=O)C1CCCCC1 (centres undefined) | 81.01%
Cc1ccc(C2CCCN2Cc2nc(-c3ccco3)no2)cc1 (centres undefined) | 6.26%

Structure (SMILES) | Percent Effect
CNC(=O)CS(=O)(=O)C1CCN(S(=O)(=O)c2ccccc2Br)CC1 | 9.932%
Cc1nc(CNC(=O)CCCc2cccs2)no1 | -18.16%
O=C(c1csc(-c2ncccn2)n1)N1CCCC1Cn1cccn1 (centres undefined) | 100.9%
CC(C)S(=O)(=O)c1nnc(CCNC(=O)OC(C)(C)C)o1 | 16.12%
Cn1ccnc1CN1CCCN(C(=O)c2cccc(CC#N)c2)CC1 | 107.2%
CC[C@H]1CN(S(=O)(=O)c2ccc(OC)cc2)CC[C@H]1CC(=O)O | 6.997%
COc1cc(-c2n[nH]c(CC#N)n2)cc(OC)c1OC | 137.1%
COCCN1CCC2(CCC1=O)CN(c1ccnc(SC)n1)CCN2C (centres undefined) | 3.783%
CNC(=O)[C@@H](CC(C)C)N1CCC[C@H]1C(=O)N(C)Cc1cccnc1.Cl.Cl | 6.21%
CCS(=O)(=O)N1CCc2nnc(CN(C)C(C)C)n2CC1 | -16.92%
Cc1cnn(C2CN(CC(O)Cn3cccn3)C2)c1 (centres undefined) | -31.52%
COc1ccc(Cn2ccnc2)cc1F | 137.9%
Cc1nnc(N2C[C@H](OCCCn3cccn3)[C@H]3OCCC[C@H]32)s1 | 1.098%
COc1cc2c(cc1OC)C(=O)C(Sc1nnnn1C)C2 (centres undefined) | 95.35%
CCSCc1nc(O)c2nnn(C3CCN(Cc4ccco4)CC3)c2n1 | 93.96%
O=C(c1ccc2c(c1)OCO2)N1CCN2C(=O)NC[C@H]2C1 | 6.694%
CC(=O)Nc1nc(CN2CCCC2Cn2cc(C)cn2)cs1 (centres undefined) | -0.668%
CCC(CC)NC(=O)c1cncc(Br)c1 | 15.73%
O=C(CCNc1ncccn1)NCc1ccc(Br)s1 | 9.501%
CC(C)c1nccn1C1CCCN(C(=O)c2ccc3nncn3c2)C1 (centres undefined) | 89.79%
O=C(O)CSc1nnc(-c2ccn[nH]2)n1-c1cccc(C(F)(F)F)c1 | -2.54%
O=C1CC2(CCN(Cc3cccs3)C2)CN1c1cccc(F)c1 (centres undefined) | 17.5%
COC1COC2(CCN(c3ccc(C#N)cc3)CC2)C1.O=C(O)C(F)(F)F (centres undefined) | -8.699%
Cc1cnn(CC2CCCCN2C(=O)c2sccc2C#N)c1 (centres undefined) | -11.17%
